Measured values as given in PubChem BioAssay (EPA / NIEHS).
The source made the active and inactive calls. The calls were made as follows: active = hit-call score of the fitted dose curve at least 0.9, where 1 is the maximum; inactive = score below 0.9.

test: CCTE_Shafer_MEA_dev_inter_network_spike_interval_mean: CCTE's Neural Network Formation Assay for Mean Inter-network Spike Interval, Shafer Lab (AID 2284047)
Protocol: CCTE_Shafer_MEA_dev assay is conducted using Axion Biosystems 48 well microelectrode array (MEA) plates and Maestro recording system. Each well of the MEA plate contains a grid of 16 microelectrodes embedded in the culture surface. Electrically active cells, such as neurons, can be cultured over the electrodes, and electrical activity in these cells can be recorded extracellularly. The spontaneous firing of neurons is captured from each electrode on a microsecond timescale providing both temporally and spatially precise data. […] The CCTE_Shafer_MEA_dev assay uses primary cultures of rat cortical neurons. Recordings are made on days post-plating 5, 7, 9 and 12. As these cultures mature over time, neural networks develop functional activity and form cohesive networks in which electrical activity can be highly coordinated. CCTE_Shafer_MEA_dev_inter_network_spike_interval_mean is 1 of 19 assay components of the CCTE_Shafer_MEA_dev assay. It measures the average time interval between network spikes (temporally-clustered groups of actional potential firing across multiple electrodes) as the average time between peaks of consecutive network spikes during a recording in a microelectrode array (MEA) using Axion Biosystems Maestro 768 channel amplifier with the AxIS adaptive spike detector. To collapse across multiple recordings made on days post-plating 5, 7, 9 and 12, the trapezoidal area-under-the-curve of the component is calculated.Data from the assay component CCTE_Shafer_MEA_dev_inter_network_spike_interval_mean was analyzed into 1 assay endpoint. This assay endpoint, CCTE_Shafer_MEA_dev_inter_network_spike_interval_mean, was analyzed in the negative analysis fitting direction relative to DMSO as the negative control and baseline of activity. Using a type of functional reporter, gain or loss-of-signal activity can be used to understand electrical activity.
On the day prior to culture, each well was coated thoroughly with 150 uL of 0.05% polyethyleneimine (PEI, Sigma Cat P3143) in 50 mM HEPES (Sigma Cat H7523) at a pH of 8. The plate was incubated at 37C for one hour. PEI was rinsed out with 500 uL of sterile water three times. Plates were stored at 4C until the day of culture. This culture was plated at a seeding density of 1.5 x 10^5 cells/well on a 48-well MEA plate, prepared as described above. Cells were administered via a 25 uL media/laminin ([…]; Sigma Cat L2020-1MG) drop directly onto the microelectrode array, as adding the cells with the laminin results in better attachment than pre-coating with laminin. After 2 hours, an additional 475 uL of cortical media was added and the cells returned to the incubator. Exposure starts at day 0 of plating and is continued over twelve days of network development until the experiment is terminated. Cells are fed with fresh medium on DIV 5 and 9, following the recordings on those days. The entire volume of media in the well is exchanged and any vehicle or compound treatment is renewed. Complete details are found in OP-NHEERL/ISTD/SBB/TJS/2015-03-r0 (available on request, email shafer.tim@epa.gov). Measurement of the electrical activity is non-invasive, and recordings can be made from the same plate over multiple different days of the culture. In cortical neurons, this allows for the measurement of extracellular action potentials over the period during which networks form in the MEA plate.

Compound | outcome
NC(=O)c1ccc(N)nc1 | inactive
C=CC(F)(C(F)(F)F)C(F)(F)C(F)(F)F (stereo not given) | inactive
CC(F)(F)CC(F)(F)F | inactive
CC1(C)[C@H](C(=O)O[C@H](C#N)c2cccc(Oc3ccccc3)c2)[C@@H]1/C=C(\Cl)C(F)(F)F | inactive
CC(=O)C(F)(F)C(F)(F)F | inactive
CCOCn1c(-c2ccc(Cl)cc2)c(C#N)c(Br)c1C(F)(F)F | inactive
CC(C)[C@@H](Nc1ccc(C(F)(F)F)cc1Cl)C(=O)OC(C#N)c1cccc(Oc2ccccc2)c1 (stereo not given in full) | inactive
CNC(=O)CSP(=O)(OC)OC | inactive
CS(=O)(=O)c1ccc(C(=O)C2C(=O)CCCC2=O)c(Cl)c1COCC(F)(F)F | inactive
Cc1ccccc1OP(=O)(Oc1ccccc1C)Oc1ccccc1C | inactive
O=S(=O)(F)C(F)(F)C(F)(F)C(F)(F)C(F)(F)F | inactive
FC(F)OCC(F)(F)C(F)(F)F | inactive
Cc1cc(C(F)(C(F)(F)F)C(F)(F)F)ccc1NC(=O)c1cccc(I)c1C(=O)NC(C)(C)CS(C)(=O)=O | inactive
OC(Cc1ccccc1Cl)(Cn1[nH]cnc1=S)C1(Cl)CC1 (stereo not given) | inactive
C=CCOC(F)(C(F)(F)F)C(F)(F)F | inactive
